Results from ChEMBL document CHEMBL4513146, “CO-ADD screening of Karazin Kharkiv National University (Ukraine) compounds”.
Results with a measured potency or affinity are listed apart.

Test system: Candida albicans
Details: Concentration 32 ug.mL-1; ASSAY_TEST Inhibition of Fungal Growth; detection method Absorption (OD530)

First: CCc1nnc2c(SCC(=O)Nc3ccc(C(=O)OC)cc3)nc3ccccc3n12
Second: CCc1nnc2c(SCC(=O)Nc3ccc(OC)c(Cl)c3)nc3ccccc3n12
The Inhibition of the first is lower: 4.91% for the first, 5.38% for the second.

Compared with `O=C(Cn1nc2c(Oc3ccccc3)nccn2c1=O)Nc1ccc2c(c1)OCCO2`, `COc1cccc(Oc2nccn3c(=O)n(CC(=O)NCc4ccccc4Cl)nc23)c1` is lower in Inhibition: 0.75% for the first, -2.46% for the second.

First: Cc1ccc(NC(=O)Cn2nc3c(SCc4ccc(Cl)cc4)nccn3c2=O)cc1F
Second: COc1ccc(OC)c(NC(=O)Cn2nc3c(SCc4ccc(Cl)cc4)nccn3c2=O)c1
The Inhibition of the first is lower: 3.39% for the first, 23.62% for the second.

Going from `CCc1ccc(NC(=O)Cn2nc3c4cc(-c5ccc(Cl)cc5)nn4ccn3c2=O)cc1` to `CCOc1ccc(NC(=O)Cn2nc3c4cc(-c5ccc(C)cc5)nn4ccn3c2=O)cc1`, the Inhibition falls from 3.83% to 1.16%.

Going from `COC(=O)c1sccc1NC(=O)CSc1nc2ccccc2n2c(C)nnc12` to `CCc1nnc2c(SCC(=O)Nc3ccc(C)cc3Cl)nc3ccccc3n12`, the Inhibition falls from 5.11% to 1.59%.

Going from `O=C(NCc1ccccc1)c1ccc2nn(CC(=O)N3CCN(c4ccccc4F)CC3)c(=O)n2c1` to `CCOC(=O)C1CCN(c2nc3ccccc3n3c(=O)n(CC(=O)Nc4ccccc4F)nc23)CC1`, the Inhibition rises from 4.65% to 13.18%.

Going from `COc1cc(NC(=O)Cn2nc3ccc(SC(C)C)nn3c2=O)cc(OC)c1` to `CC(C)(C)S(=O)(=O)c1ccc2nn(CC(=O)Nc3ccc(Br)cc3)c(=O)n2n1`, the Inhibition falls from 10.99% to 2.28%.

Going from `O=C(CSc1nnc2c3cc(-c4ccccc4)nn3ccn12)Nc1cccc(Br)c1` to `O=C(CSc1nnc2c(=O)n(-c3cccc(F)c3)ccn12)Nc1ccc(Br)cc1F`, the Inhibition rises from 3.21% to 5.02%.

First: CCOC(=O)c1ccc(NC(=O)Cn2nc3c4cc(-c5ccc(C)c(C)c5)nn4ccn3c2=O)cc1
Second: Cc1ccc(-c2cc3c4nn(CC(=O)Nc5c(C)cccc5C)c(=O)n4ccn3n2)cc1
The Inhibition of the first is higher: 1.14% for the first, -0.52% for the second.

First: COc1ccc(-c2cc3c4nn(CC(=O)Nc5ccc(F)cc5)c(=O)n4ccn3n2)cc1
Second: Cc1ccc(-c2cc3c4nn(CC(=O)Nc5ccc6c(c5)OCO6)c(=O)n4ccn3n2)cc1
The Inhibition of the first is higher: 15.17% for the first, 9.65% for the second.

Compared with `Cc1ccc(-c2ccc3nn(Cc4cc(F)cc(F)c4)c(=O)n3n2)cc1C`, `COc1ccc(-c2noc(Cn3nc4ccc(-c5ccccc5)nn4c3=O)n2)cc1OC` is higher in Inhibition: 0.47% for the first, 4.81% for the second.

Compared with `CCc1ccc(N(Cc2ccc(OC)cc2)S(=O)(=O)c2cccn3c(C)nnc23)cc1`, `COC(=O)c1ccc(CN(c2ccc(F)cc2)S(=O)(=O)c2cccn3c(C)nnc23)o1` is higher in Inhibition: 3.18% for the first, 3.23% for the second.

Compared with `CSc1ccc(CNC(=O)Cn2nc3c(N4CCOCC4)nccn3c2=O)cc1`, `COC(=O)c1ccc(NC(=O)Cn2nc3c(N4CCOCC4)nccn3c2=O)cc1` is lower in Inhibition: 3.79% for the first, 2.39% for the second.

Compared with `CCc1ccccc1Sc1nccn2c(=O)n(CC(=O)NCc3ccc(OC)cc3)nc12`, `CCc1ccccc1NC(=O)Cn1nc2cc(C)nc(Nc3ccc(F)cc3)n2c1=O` is higher in Inhibition: 2.04% for the first, 29.91% for the second.

Compared with `Cc1cc2nn(CC(=O)Nc3ccc(F)cc3F)c(=O)n2c(Nc2ccc(C)c(F)c2)n1`, `Cc1cccc(NC(=O)Cn2nc3ccc(-c4ccccc4)nn3c2=O)c1` is lower in Inhibition: 24.78% for the first, 4.41% for the second.

Compared with `COC(=O)c1ccc(CN(c2cccc(C)c2)S(=O)(=O)c2cccn3c(C)nnc23)o1`, `COc1ccc(CN(c2cc(C)cc(C)c2)S(=O)(=O)c2cccn3cnnc23)cc1F` is lower in Inhibition: 2.2% for the first, 0.54% for the second.

First: Cc1nnc2ccc(S(=O)(=O)N(Cc3cccc(F)c3)c3cc(F)cc(F)c3)cn12
Second: O=S(=O)(c1ccc2nncn2c1)N(Cc1cc(F)cc(F)c1)c1cc(F)cc(F)c1
The Inhibition of the first is lower: -1.03% for the first, 0.05% for the second.

Going from `O=C(Cn1nc2ccc(SCc3ccc(Cl)cc3)nn2c1=O)NC1CCCCC1` to `O=C(Cn1nc2nc(Nc3ccc(F)cc3)ccn2c1=O)N1CCCc2ccccc21`, the Inhibition falls from 3.05% to 2.56%.

Compared with `COc1cccc(-c2noc(Cn3nc4ccc(-c5ccccc5)nn4c3=O)n2)c1OC`, `CCc1nnc2ccc(S(=O)(=O)N(Cc3ccc(OC)c(F)c3)c3ccccc3)cn12` is lower in Inhibition: 2.21% for the first, -0.62% for the second.

First: O=c1c2sccc2n2c(=O)n(Cc3ccccc3Cl)nc2n1Cc1cccs1
Second: CCOc1ccc(-n2ccn3c(SC(CC)C(=O)Nc4ccc(C(C)C)cc4)nnc3c2=O)cc1 (stereo not given)
The Inhibition of the first is higher: 32.61% for the first, 6.16% for the second.

Test system: Cryptococcus neoformans
Details: Concentration 32 ug.mL-1; ASSAY_TEST Inhibition of Fungal Growth; detection method Resazurin; Absorption (OD600-OD570); plate type 384well; NBS; CORNING #3640

Going from `CCc1nnc2c(SCC(=O)Nc3ccc(C(=O)OC)cc3)nc3ccccc3n12` to `CCc1nnc2c(SCC(=O)Nc3ccc(OC)c(Cl)c3)nc3ccccc3n12`, the Inhibition rises from -21.71% to -21.55%.

Compared with `O=C(Cn1nc2c(Oc3ccccc3)nccn2c1=O)Nc1ccc2c(c1)OCCO2`, `COc1cccc(Oc2nccn3c(=O)n(CC(=O)NCc4ccccc4Cl)nc23)c1` is lower in Inhibition: -7.17% for the first, -9.66% for the second.

Going from `Cc1ccc(NC(=O)Cn2nc3c(SCc4ccc(Cl)cc4)nccn3c2=O)cc1F` to `COc1ccc(OC)c(NC(=O)Cn2nc3c(SCc4ccc(Cl)cc4)nccn3c2=O)c1`, the Inhibition falls from -12.99% to -18.91%.

Compared with `CCc1ccc(NC(=O)Cn2nc3c4cc(-c5ccc(Cl)cc5)nn4ccn3c2=O)cc1`, `CCOc1ccc(NC(=O)Cn2nc3c4cc(-c5ccc(C)cc5)nn4ccn3c2=O)cc1` is lower in Inhibition: -20.86% for the first, -37.08% for the second.

Compared with `COC(=O)c1sccc1NC(=O)CSc1nc2ccccc2n2c(C)nnc12`, `CCc1nnc2c(SCC(=O)Nc3ccc(C)cc3Cl)nc3ccccc3n12` is lower in Inhibition: -2.05% for the first, -8.66% for the second.

Compared with `O=C(NCc1ccccc1)c1ccc2nn(CC(=O)N3CCN(c4ccccc4F)CC3)c(=O)n2c1`, `CCOC(=O)C1CCN(c2nc3ccccc3n3c(=O)n(CC(=O)Nc4ccccc4F)nc23)CC1` is lower in Inhibition: -15.87% for the first, -20.01% for the second.

Going from `COc1cc(NC(=O)Cn2nc3ccc(SC(C)C)nn3c2=O)cc(OC)c1` to `CC(C)(C)S(=O)(=O)c1ccc2nn(CC(=O)Nc3ccc(Br)cc3)c(=O)n2n1`, the Inhibition falls from -7.98% to -17.49%.

Going from `O=C(CSc1nnc2c3cc(-c4ccccc4)nn3ccn12)Nc1cccc(Br)c1` to `O=C(CSc1nnc2c(=O)n(-c3cccc(F)c3)ccn12)Nc1ccc(Br)cc1F`, the Inhibition rises from -28.34% to -13.45%.

Going from `CCOC(=O)c1ccc(NC(=O)Cn2nc3c4cc(-c5ccc(C)c(C)c5)nn4ccn3c2=O)cc1` to `Cc1ccc(-c2cc3c4nn(CC(=O)Nc5c(C)cccc5C)c(=O)n4ccn3n2)cc1`, the Inhibition falls from -10.15% to -14.67%.

First: COc1ccc(-c2cc3c4nn(CC(=O)Nc5ccc(F)cc5)c(=O)n4ccn3n2)cc1
Second: Cc1ccc(-c2cc3c4nn(CC(=O)Nc5ccc6c(c5)OCO6)c(=O)n4ccn3n2)cc1
The Inhibition of the first is higher: -16.6% for the first, -32.25% for the second.

Going from `Cc1ccc(-c2ccc3nn(Cc4cc(F)cc(F)c4)c(=O)n3n2)cc1C` to `COc1ccc(-c2noc(Cn3nc4ccc(-c5ccccc5)nn4c3=O)n2)cc1OC`, the Inhibition falls from -8.58% to -11.77%.

Going from `CCc1ccc(N(Cc2ccc(OC)cc2)S(=O)(=O)c2cccn3c(C)nnc23)cc1` to `COC(=O)c1ccc(CN(c2ccc(F)cc2)S(=O)(=O)c2cccn3c(C)nnc23)o1`, the Inhibition rises from -10.92% to -7.89%.

Going from `CSc1ccc(CNC(=O)Cn2nc3c(N4CCOCC4)nccn3c2=O)cc1` to `COC(=O)c1ccc(NC(=O)Cn2nc3c(N4CCOCC4)nccn3c2=O)cc1`, the Inhibition falls from -7.62% to -14.01%.

Compared with `CCc1ccccc1Sc1nccn2c(=O)n(CC(=O)NCc3ccc(OC)cc3)nc12`, `CCc1ccccc1NC(=O)Cn1nc2cc(C)nc(Nc3ccc(F)cc3)n2c1=O` is lower in Inhibition: -1.62% for the first, -17.34% for the second.

Compared with `Cc1cc2nn(CC(=O)Nc3ccc(F)cc3F)c(=O)n2c(Nc2ccc(C)c(F)c2)n1`, `Cc1cccc(NC(=O)Cn2nc3ccc(-c4ccccc4)nn3c2=O)c1` is lower in Inhibition: -2.94% for the first, -14.95% for the second.

Going from `COC(=O)c1ccc(CN(c2cccc(C)c2)S(=O)(=O)c2cccn3c(C)nnc23)o1` to `COc1ccc(CN(c2cc(C)cc(C)c2)S(=O)(=O)c2cccn3cnnc23)cc1F`, the Inhibition falls from -7.03% to -10.15%.

Going from `Cc1nnc2ccc(S(=O)(=O)N(Cc3cccc(F)c3)c3cc(F)cc(F)c3)cn12` to `O=S(=O)(c1ccc2nncn2c1)N(Cc1cc(F)cc(F)c1)c1cc(F)cc(F)c1`, the Inhibition rises from -12.8% to -3.18%.

First: O=C(Cn1nc2ccc(SCc3ccc(Cl)cc3)nn2c1=O)NC1CCCCC1
Second: O=C(Cn1nc2nc(Nc3ccc(F)cc3)ccn2c1=O)N1CCCc2ccccc21
The Inhibition of the first is lower: -27.33% for the first, -7.45% for the second.

Compared with `COc1cccc(-c2noc(Cn3nc4ccc(-c5ccccc5)nn4c3=O)n2)c1OC`, `CCc1nnc2ccc(S(=O)(=O)N(Cc3ccc(OC)c(F)c3)c3ccccc3)cn12` is lower in Inhibition: -2.99% for the first, -5.32% for the second.

Going from `O=c1c2sccc2n2c(=O)n(Cc3ccccc3Cl)nc2n1Cc1cccs1` to `CCOc1ccc(-n2ccn3c(SC(CC)C(=O)Nc4ccc(C(C)C)cc4)nnc3c2=O)cc1` (stereo not given), the Inhibition falls from -5.81% to -12.9%.
